Molecules are shown by their SMILES. Activity calls are given as the source filed them. The calls were made as follows: active = hit-call score of the fitted dose curve at least 0.9, where 1 is the maximum; inactive = score below 0.9.

Read-out in this test: Glutamate-cysteine ligase catalytic (GCLC), GCLC (gene 2729)
Description: LTEA_HepaRG_GCLC: Life Technologies and Expression Analysis (LTEA) Assay for Glutamate-cysteine ligase catalytic (GCLC) using HepaRG (AID 2283498). To be noted: mRNA level, 48 h; actives raise or lower the signal. The procedure:
LTEA_HepaRG is a cell based, multiplexed-readout assay that uses HepaRG, a human liver cell line, with measurements taken at 48 hours after chemical dosing on a 96-well plate.LTEA_HepaRG_GCLC is one of 102 assay component(s) measured in the LTEA HepaRG cell culture assay. It is a marker of Oxidative Stress.Data from the assay component LTEA_HepaRG_GCLC was analyzed into 1 endpoint. This assay endpoint, LTEA_HepaRG_GCLC, was analyzed with bidirectional fitting relative to DMSO as the negative control and baseline of activity. Using a type of inducible reporter, measures of mRNA induction for gain or loss-of-signal activity can be used to understand regulation of transcription factor activity. To generalize the intended target to other relatable targets, this assay endpoint is annotated to the ligase intended target family, where the subfamily is C-N ligase.
A total of 1060 chemcials from the ToxCast library were tested in eight-point concentration-response experiments. Cell culture and cytotoxicity assays were conducted at Thermo Fisher Scientific's Custom Services facility (Madison, WI). A single lot of human HepaRG cells (Thermo Fisher Scientific, Frederick, MD) was used for the cell culture experiments. 96-well format collagen type I coated plates of human HepaRG cells were prepared using established methods. Briefly, cryopreserved HepaRG cells were thawed, plated at a density of approximately 100,000 cells/well in HepaRG Thaw, Plate, and General Purpose media (HPRG770, Thermo Fisher Scientific), and incubated for 48 hours. 0.5% DMSO was selected as vehicle control to balance the requisite need of DMSO in HepaRG cultures to maintain differentiation (for example, baseline metabolism, proportions of hepatocytes vs. cholangiocytes), while enabling further hepatic receptor pathway activation (for example, PXR and CAR) in response to chemical exposure. 48 hours after plating, the culture medium was replaced with HepaRG Serum-Free Incudtion Media. Cells were exposed to each test chemical in duplicate and maintained in CO2 incubators for another 48 hours. Chemical plates were thawed to room temperature and 200x concentrations of treatment groups were prepared. 8-point conentration-reponse curves were made with the highest exposure at 100 uM, followed by half-log dilutions, all in 0.5% DMSO. Each test plate contained variouse controls, induction positive controls (1mM phenobarbital), cytotoxicity positive controls ([…] aflatoxin B1), vehicle controls (0.5% DMSO), and total lysis controls (0.5% DMSO). Cell morphology images were taken using an Essen IncuCyte FLR automated microscope, with six 96-well plates imaged in about 24 minutes. Images were captured and exported and JPEG files. Spent culture media was transfered to black-well plates for the LDH assay, and remaining media was sorted at -80 C for later use. Cells were treated with RLT buffer and frozen until shipped for gene expression analysis. Total RNA was isolated from the cell suspension in 75 uL of Buffer RLT (Qiagen, Germantown, MD 20874) by Quintiles/Expression Analysis (Durham, NC) using a custom isolation procedure. Total RNA from each plate well was transferred to a preamplification plate. Fluidigm's 96.96 Dynamic ArrayTM (Fluidigm, Amsterdam, the Netherlands) technology was used for gene expression analyses by quantitative reverse transcription polymerase chain reaction (qRT-PCR, performed by Quintiles/Expression Analysis, Durham, NC)89. Standard TaqManTM Assays (Applied Biosystems/ThermoFisher Scientific, Foster City, CA) were used to assess the expression of 93 genes selected based on their selectivity and sensitivity to important hepatic receptors known to be modulated by environmental chemicals; importance in human hepatocyte functionality; and hepatotoxicity. […]
Consider `CCCCN(CC)c1c([N+](=O)[O-])cc(C(F)(F)F)cc1[N+](=O)[O-]`, for which the outcome was inactive. On the same count and under the same terms, for `COc1ccc(C(=CC(=O)N2CCOCC2)c2ccc(Cl)cc2)cc1OC` the value was “inactive”; for `CCC(=O)Nc1ccc(Cl)c(Cl)c1`, “inactive”. For the compound `CNc1cnn(-c2cccc(C(F)(F)F)c2)c(=O)c1Cl`, the AC50 was 28 µM (active).

As to `CC(=NC#N)N(C)Cc1ccc(Cl)nc1`, the outcome was inactive. On the same count and under the same terms, the same measure for `O=c1ccc(=O)[nH][nH]1`: “inactive”; for `CN(C)NC(=O)CCC(=O)O`: “inactive”; for `COc1cc(OC)nc(Sc2cccc(Cl)c2C(=O)O)n1`: “inactive”. Consider `COP(=O)(NC(C)=O)SC` (stereo not given), for which the compound was classed as inactive. The same measure, in the same setting: for `CC(COc1ccc(Oc2ccccc2)cc1)Oc1ccccn1` (stereo not given) the value was “inactive”; for `CCOP(=S)(Oc1cnc(C(C)(C)C)nc1)OC(C)C` (stereo not given), “inactive”; for `Cc1ccn2nc(S(=O)(=O)Nc3c(F)cccc3F)nc2n1`, “inactive”.

As for `COP(=O)(OC)SCn1c(=O)oc2cc(Cl)cnc21`, the call was inactive. As to `Nc1c(Cl)cc([N+](=O)[O-])cc1Cl`, the half-maximal activity concentration (AC50) is 88 µM (active). As to `CCOP(=S)(OCC)Oc1ccc([N+](=O)[O-])cc1`, the outcome was inactive.

Take `S=C1NCCN1`: the call was inactive. Same read-out and setting: for `Cc1cc(C2CC2)nc(Nc2ccccc2)n1` the value was “inactive”; for `CCOP(=S)(OCC)Oc1ccc2c(C)c(Cl)c(=O)oc2c1`, “inactive”; for `COP(=O)(OC)OC(Br)C(Cl)(Cl)Br` (stereo not given), “inactive”. Turning to `O=[N+]([O-])c1cc(C(F)(F)F)c(Cl)c([N+](=O)[O-])c1Nc1ncc(C(F)(F)F)cc1Cl`, the AC50 was 69.3 µM (active). Regarding `COc1cccc(C(=O)NN(C(=O)c2cc(C)cc(C)c2)C(C)(C)C)c1C`, the result was inactive. `CC[C@H](C)[C@H]1O[C@]2(C=C[C@@H]1C)C[C@@H]1C[C@@H](C/C=C(\C)[C@@H](O[C@H]3C[C@H](OC)[C@@H](O[C@H]4C[C@H](OC)[C@@H](NC)[C@H](C)O4)[C@H](C)O3)[C@@H](C)/C=C/C=C3\CO[C@@H]4[C@H](O)C(C)=C[C@@H](C(=O)O1)[C@]34O)O2`: the AC50 was 50 µM (active). `CCOC(=O)CC(SP(=O)(OC)OC)C(=O)OCC` (stereo not given): the compound was called inactive. The same measure, in the same setting: the same measure for `CSC1=N[C@@](C)(c2ccccc2)C(=O)N1Nc1ccccc1`: “inactive”; for `CCCCOC(=O)[C@@H](C)Oc1ccc(Oc2ccc(C#N)cc2F)cc1`: “inactive”. In the case of `Cc1nn(-c2cc(NS(C)(=O)=O)c(Cl)cc2Cl)c(=O)n1C(F)F`, the call was inactive. As to `CN(C)C(=O)Nc1cccc(C(F)(F)F)c1`, the call was inactive.

For the compound `CC(Oc1cccc(Cl)c1)C(=O)O` (stereo not given), the compound was classed as inactive. As for `CN(C)[C@@H]1C(=O)C(C(N)=O)=C(O)[C@@]2(O)C(=O)C3=C(O)c4c(O)cccc4[C@@](C)(O)[C@H]3[C@H](O)[C@@H]12`, the call was inactive. The same measure, in the same setting: the same measure for `Nc1nc(N)nc(NC2CC2)n1`: “inactive”. Same read-out and setting: the same measure for `CCCSP(=O)(OCC)Oc1ccc(Br)cc1Cl` (stereo not given): “inactive”. Take `CCCOCC(=Nc1ccc(Cl)cc1C(F)(F)F)n1ccnc1`: the AC50 is 91 µM (active). On to `CCC(=NOC/C=C/Cl)C1=C(O)CC(C2CCOCC2)CC1=O` (stereo not given), for which the outcome was inactive. Same read-out and setting: for `CC(C)[C@H](C(=O)O[C@H](C#N)c1cccc(Oc2ccccc2)c1)c1ccc(Cl)cc1` the value was “inactive”; for `CCc1cnc(C2=NC(C)(C(C)C)C(=O)N2)c(C(=O)O)c1` (stereo not given), “inactive”; for `CCc1cccc(CC)c1N(COC)C(=O)CCl`, “inactive”.

As to `O=C(O)c1cc(Oc2ccc(C(F)(F)F)cc2Cl)ccc1[N+](=O)[O-]`, the compound was called inactive. With `C=C(C)[C@H]1Cc2c(ccc3c2O[C@@H]2COc4cc(OC)c(OC)cc4[C@@H]2C3=O)O1`, the compound was called inactive. The same measure, in the same setting: the same measure for `CCCSP(=O)(OCC)SCCC`: “inactive”. As to `CNC(=O)ON=C(C)SC`, the result was inactive.

In general, AC50 refers to the midpoint of the concentration-response curve, whichever way the signal moves.

These data come from PubChem BioAssay (EPA / NIEHS).
